About 79,000 compounds went through this panel and 15% of them were active in at least one assay; those are over-represented in the sample as a whole. Unmarked numbers belong to inactive results. Activity calls are given as the source filed them. Cut-off read from the data, not from the text of the source: active = growth inhibition above about 70%; inactive = the rest.
Assay: NCI Yeast Anticancer Drug Screen. Data for the sgs1 strain (AID 173);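 note: 0% = growth of vehicle-only control cultures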
Settings: S. cerevisiae sgs1 mutant, active compounds read high
Protocol: Growth inhibition of yeast strains with defined genetic alterations is measured as a screen for potential anti-cancer activity. Selected strains with alterations in DNA damage repair or cell cycle control were exposed to compounds and growth inhibition was measured relative to vehicle treated controls. The strain used in this assay is sgs1

Row | Structure (SMILES) | growth inhibition (at 1.2 µM) | growth inhibition (at 3.7 µM) | growth inhibition (at 11.0 µM) | growth inhibition (at 33.0 µM) | growth inhibition (at 100.0 µM)
1 | O=[N+]([O-])c1cc2no[n+]([O-])c2cc1N1CCCCC1 | 51% | 72% (active) | 98% (active) | 99% (active) | 98% (active)
2 | O=C(CCCN1CCC2(CC1)CC(=O)N(N1CCCCCC1)C2=O)c1ccc(F)cc1 | 43% | 45% | 65% | 73% (active) | 77% (active)
3 | CC(=O)Nc1ccc2c(c1)C(=Nc1ccc(C(=O)O)cc1)c1ccccc1-2 | -1% | 2% | 9% | 25% | 95% (active)
4 | CCCCCCCCCC/C=C\C(=O)O | -7% | -5% | -9% | 19% | 98% (active)
5 | Cn1c2ccccc2c(=O)c2cc(NC(=O)CCCCC(=O)Nc3ccc4c(c3)c(=O)c3ccccc3n4C)ccc21 | -5% | -6% | -6% | 4% | 49%
6 | CC(=O)OC1CCC2(C)C(=CCC3C4CCC5(OC6CC(C)CN(C(C)=O)C6C5C)C(C)=C4C(=O)C32)C1 (stereo not given) | -10% | -9% | 54% | 96% (active) | 93% (active)
7 | C=CCC1=C(C)C(OC(=O)/C=C/c2ccccc2)CC1=O (stereo not given) | -9% | 26% | 6% | 6% | 53%
8 | CC(C(=O)N1C(=O)N(C(=O)[C@H](C)C(O)c2ccccc2)[C@H](c2ccccc2)[C@H]1c1ccccc1)[C@@H](O)c1ccccc1 (stereo not given in full) | -2% | 2% | 30% | 65% | 70% (active)
